Results on 14 molecules are retold here after PubChem BioAssay (NCATS).

The target in assay [1] is Phospholipid hydroperoxide glutathione peroxidase GPX4 (Homo sapiens) (UniProt P36969). Kind of assay: Primary qHTS Assay for Inhibitors of Recombinant Selenoprotein Glutathione Peroxidase 4 (GPX4) (AID 1845192). Further: nearly all actives have a fitted effect of over 65% in size. In a few lines:
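qHTS, GR-coupled: GPX4 200 nM + cpd 30 min RT → GSH 1 mM, NADPH 0.5 mM, GR 100 nM → CHP 0.5 mM start; fluor 340/450 at t0 and t15 min; no-enzyme wells as control.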
In general terms: qHTS replaces the single test concentration by a dilution series.

Assay [2] in a line: Quantitative High-Throughput drug screen in 47 multiple myeloma cell lines against the NCATS MIPE library collection: FR4_PLB cell viability assay (AID 1918924; further: nearly all actives have a fitted effect of over 35% in size; further: potency means the concentration at half of the fitted maximal effect). In a few lines:
(§1)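 qHTS of the MIPE 4.0 collection: 500 myeloma cells/well, 48 h drug exposure at 37C in 5% CO2, then CellTiter-Glo for 5 min at room temperature before luminescence reading.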

A short description of assay [3]: Quantitative High-Throughput drug screen in 47 multiple myeloma cell lines against the NCATS MIPE library collection: Delta47_JCRB cell viability assay (AID 1918925; further: nearly all actives have a fitted effect of over 45% in size; further: potency means the concentration at half of the fitted maximal effect). In a few lines:
(§2)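 Primary qHTS used for cherry-picking: cells at 500/well, library compounds for 48 h (37C, 5% CO2), luminescent ATP assay.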

Assay [4] is described as follows: Quantitative High-Throughput drug screen in 47 multiple myeloma cell lines against the NCATS MIPE library collection: EJM_DSMZ cell viability assay (AID 1918926; further: nearly all actives have a fitted effect of over 30% in size; further: potency means the concentration at half of the fitted maximal effect). In a few lines:
as §2

The nature of assay [5]: Quantitative High-Throughput drug screen in 47 multiple myeloma cell lines against the NCATS MIPE library collection: AMO1_DSMZ cell viability assay (AID 1918927; further: nearly all actives have a fitted effect of over 30% in size; further: potency means the concentration at half of the fitted maximal effect). The procedure, abridged: as §2
The nature of assay [6]: Quantitative High-Throughput drug screen in 47 multiple myeloma cell lines against the NCATS MIPE library collection: ARP1_JJKsccF8 cell viability assay (AID 1918928; further: nearly all actives have a fitted effect of over 40% in size; further: potency means the concentration at half of the fitted maximal effect). In a few lines: (§3)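 CellTiter-Glo luminescence after 48 h exposure gives viability, scaled between DMSO-only (100%) and media-only (0%) controls. Library compounds are pinned onto 500 myeloma cells per well, incubated at 37C with 5% CO2.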

Assay [7] in a line: Quantitative High-Throughput drug screen in 47 multiple myeloma cell lines against the NCATS MIPE library collection: Karpas620_DSMZ cell viability assay (AID 1918959). Further: nearly all actives have a fitted effect of over 30% in size. Further: potency means the concentration at half of the fitted maximal effect. The procedure, abridged:
as §1

The nature of assay [8]: Quantitative High-Throughput drug screen in 47 multiple myeloma cell lines against the NCATS MIPE library collection: KMM1_JCRB cell viability assay (AID 1918960). Further: nearly all actives have a fitted effect of over 30% in size. Further: potency means the concentration at half of the fitted maximal effect.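 On viability (% of DMSO): 100% = DMSO-treated cells and 0% = medium-only wells.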 The procedure, abridged:
as §3

Assay [9] is described as follows: Quantitative High-Throughput drug screen in 47 multiple myeloma cell lines against the NCATS MIPE library collection: KHM11_PLB cell viability assay (AID 1918962). Further: nearly all actives have a fitted effect of over 35% in size. Further: potency means the concentration at half of the fitted maximal effect. In a few lines: as §1
For assay [10], the target named is Glutathione peroxidase 1 (Homo sapiens) (UniProt P07203). Kind of assay: Primary qHTS Assay for Inhibitors of Recombinant Selenoprotein Glutathione Peroxidase 1 (GPX1) (AID 1845191). Further: nearly all actives have a fitted effect of over 65% in size. In a few lines:
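GPX1 10 nM, GR 100 nM, GSH 1 mM, NADPH 0.5 mM, CHP 0.5 mM (final). 30-min cpd preincubation, RT. Ex340/Em450 read t=0, t=15 min.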

The target in assay [11] is Luciferin 4-monooxygenase (Photinus pyralis) (UniProt P08659). The assay is described as follows: Primary firefly luciferase (FLuc) qHTS assay for identification of artifact compounds. (AID 1845220). Further: nearly all actives have a fitted effect of over 60% in size. The following applies: outcome: dose series up to 54.1 µM. In a few lines:
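In this counter-screen for luciferase artifacts, test compounds met substrate (10 uM each luciferin and ATP) before 10 nM enzyme started the reaction. Light output was measured 5 min later.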

Assay [12] is described as follows: Primary fluorescence-based thiol-reactive (MSTI) qHTS assay for identification of artifact compounds. (AID 1845221).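 Further: thiol-reactive compounds lower the probe fluorescence signal; nearly all actives have a fitted effect of over 65% in size.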 In a few lines:
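A multi-concentration qHTS design tested compounds against 4 uM MSTI, pH 7.4 phosphate-buffered saline. Plates were protected from light for 1 h at room temperature before imaging fluorescence.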

Assay [13] in a line: Primary redox qHTS assay for identification of artifact compounds. (AID 1845223). The procedure, abridged: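 Redox-cycling detection via DTT (250 uM final) oxidation coupled to Amplex Red (25 uM)/HRP (250 mU/mL) in HBSS. 15 min preincubation plus 30 min after DTT, room temperature. Ex/Em 525/598 nm; 4-parameter Hill fit against DMSO and 10 uM DA3003.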
The nature of assay [14]: Quantitative High-Throughput drug screen in 47 multiple myeloma cell lines against the NCATS MIPE library collection: ARD_JJKsccE7 cell viability assay (AID 1918929; further: potency means the concentration at half of the fitted maximal effect). In a few lines: as §2
A short description of assay [15]: Quantitative High-Throughput drug screen in 47 multiple myeloma cell lines against the NCATS MIPE library collection: Karpas417_ECACC cell viability assay (AID 1918961). Further: potency means the concentration at half of the fitted maximal effect. The following applies: Karpas417 myeloma viability, CellTiter-Glo ATP luminescence, 48 h; viability (% of DMSO): at 45.8 µM (top of the series). In a few lines: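 Luminescent ATP measurement with CellTiter-Glo gives viability, scaled between DMSO-only wells (100%) and media-only wells (0%). Cells, 500 per well, faced library compounds for 48 hours at 37C.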
In general terms: Cellular ATP, detected with luciferase, serves as a proxy for viable cell number.

The target of assay [16] is Metallo-beta-lactamase type 2 (Klebsiella pneumoniae) (UniProt C7C422). The assay is described as follows: qHTS to identify inhibitors of the New Delhi Metallo-beta-lactamase (NDM): assay validation screen against the NCATS LOPAC Collection (AID 1794843). Further: on the % scale 0 is the no-effect control and ±100 the full control effect. The procedure, abridged: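 Absorbance at 485 nm from nitrocefin turnover (50 uM solution added), read at plateau, gives the read-out. Compounds in DMSO were incubated first with 2 nM final NDM-1 in pH 7.0 HEPES buffer containing 1 uM ZnSO4 and 0.01% Tween20.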

SMILES strings stand for the structures. Results filed as inconclusive are left out. Calls of active or inactive are those of the source. The call rests on the fitted dose curve; in most records, active means well fitted curve in the direction sought with a large enough effect; inconclusive means small, poorly fitted or top-dose-only effect, or another doubt; inactive means no such curve, though single readings can be large; an effect the other way counts as inactive or inconclusive.

Chain of Glutathione peroxidase 1 (Homo sapiens) (P07203 whole entry, looked up): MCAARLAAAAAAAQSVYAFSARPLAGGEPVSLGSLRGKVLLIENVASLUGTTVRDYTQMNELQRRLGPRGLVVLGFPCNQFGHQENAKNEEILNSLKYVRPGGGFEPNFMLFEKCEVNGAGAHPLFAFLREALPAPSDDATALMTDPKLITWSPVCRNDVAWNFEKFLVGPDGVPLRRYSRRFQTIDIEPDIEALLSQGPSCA
Chain of Phospholipid hydroperoxide glutathione peroxidase GPX4 (Homo sapiens) (P36969 whole entry, looked up): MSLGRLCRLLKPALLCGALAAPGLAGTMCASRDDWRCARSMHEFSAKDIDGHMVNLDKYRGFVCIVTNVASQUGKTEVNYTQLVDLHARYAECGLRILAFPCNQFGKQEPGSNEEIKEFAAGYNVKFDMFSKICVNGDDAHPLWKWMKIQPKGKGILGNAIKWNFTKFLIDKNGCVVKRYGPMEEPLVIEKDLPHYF
Chain of Metallo-beta-lactamase type 2 (Klebsiella pneumoniae) (C7C422 whole entry, looked up): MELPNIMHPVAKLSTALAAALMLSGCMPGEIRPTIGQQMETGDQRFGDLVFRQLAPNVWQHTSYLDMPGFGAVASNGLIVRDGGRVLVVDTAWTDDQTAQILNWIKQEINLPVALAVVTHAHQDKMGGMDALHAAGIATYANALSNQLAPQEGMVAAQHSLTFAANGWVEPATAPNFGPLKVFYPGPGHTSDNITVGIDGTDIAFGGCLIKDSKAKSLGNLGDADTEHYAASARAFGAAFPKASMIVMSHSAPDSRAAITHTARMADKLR

In the case of `Cn1c(=O)c2[nH]cnc2n(C)c1=O`, the Potency entry in assay [1], in [2], in [3], in assay [4], in [5] and in [6] was “inactive” in each case. The Potency entry in [7], in assay [8] and in assay [9] was “inactive” in each case.
`CS(=O)(=O)CCNCc1ccc(-c2ccc3ncnc(Nc4ccc(OCc5cccc(F)c5)c(Cl)c4)c3c2)o1`: the Potency entry in assay [10] and in [1] was “inactive” throughout. In addition, the result in assay [11], in assay [12] and in assay [13] was inactive. In addition, the Potency in [2] is 14.8 µM (active); in [3], 0.235 µM (active); in [4], 0.0235 µM (active); in assay [5], 2.35 µM (active); in assay [14], 6.62 µM (active); in [7] it was 18.7 µM (active). Also, the Potency in assay [8] was 13.2 µM (active); in assay [15], 6.62 µM (active); in assay [9], 4.69 µM (active).
For the molecule `NCCCCCC(=O)O`, the molecule was classed as inactive in assay [16]. Besides, the Potency entry in assay [1], in [4], in [5], in assay [14], in [7] and in [8] was “inactive” in each case.
On to `Cc1cn([C@H]2C[C@H](N=[N+]=[N-])[C@@H](CO)O2)c(=O)[nH]c1=O`, for which the Potency entry in [10], in [1], in assay [2], in [5], in assay [6] and in assay [14] was “inactive” throughout. The Potency result in assay [7] and in assay [8] was “inactive” throughout. Besides, in assay [4], the Potency is 7.43 µM (active). Further, the viability (% of DMSO) in [15] was 84.8% (active).
In the case of `COc1ccccc1OCC(O)CN1CCN(CC(=O)Nc2c(C)cccc2C)CC1` (stereo not given), the Potency entry in assay [1], in assay [2], in assay [4], in assay [5], in assay [6] and in assay [14] was “inactive” throughout. In addition, the Potency entry in assay [8] was “inactive”.
For `CCOC(=O)c1ncn2c1CN(C)C(=O)c1cc(F)ccc1-2`, the result in assay [16] was inactive. The Potency entry in [1], in assay [3], in [5], in [14], in assay [7] and in assay [8] was “inactive” each time. Besides, the Potency in assay [6] is 16.6 µM (active).
On to `O=C1N(c2ccccc2)c2ccccc2C1(Cc1ccncc1)Cc1ccncc1`, for which the result in [16] was inactive. The Potency entry in [1], in assay [3], in [5], in assay [6], in [7] and in assay [8] was “inactive” in each case. The Potency entry in [9] is “inactive”.
Take `COc1cc2nc(N3CCN(C(=O)C4COc5ccccc5O4)CC3)nc(N)c2cc1OC` (stereo not given): the result in assay [16] was inactive. Besides, the Potency entry in [1] and in assay [4] was “inactive” in each case. In addition, the Potency in [8] is 5.9 µM (active).
For `COc1cc2nc(N3CCN(C(=O)c4ccco4)CC3)nc(N)c2cc1OC`, the molecule was called inactive in assay [16]. For the same molecule, the Potency result in [1] is “inactive”. Further, the Potency in assay [3] is 10.5 µM (active); in [5] it was 5.9 µM (active); in [6], 26.4 µM (active); in [14], 9.35 µM (active); in assay [7] it was 5.26 µM (active); in assay [8] it was 9.35 µM (active). For the same molecule, the Potency in assay [9] is 10.5 µM (active).
As for `CC(C)Cc1ccc(C(C)C(=O)O)cc1` (stereo not given), the result in [16] was inactive. Also, the Potency entry in [1], in [3], in assay [5], in [6], in assay [14] and in assay [7] was “inactive” throughout. Also, in assay [8], the Potency entry is “inactive”.
On to `COc1ccccc1OCCNCC(O)COc1cccc2[nH]c3ccccc3c12` (stereo not given), for which the result in assay [16] was inactive. Moreover, the Potency entry in assay [1] and in [9] was “inactive” each time.
Regarding `Clc1ccc(C(c2ccccc2Cl)C(Cl)Cl)cc1` (stereo not given), the outcome in assay [16] was inactive. Besides, the Potency entry in assay [1] and in assay [7] was “inactive” in each case. Further, the Potency in [5] is 1.87 µM (active).
Take `COc1ccc(CCN(C)CCCC(C#N)(c2ccc(OC)c(OC)c2)C(C)C)cc1OC` (stereo not given): the Potency entry in assay [10] and in [1] was “inactive” throughout.
On to `COc1ccc2c(c1)c(CC(=O)O)c(C)n2C(=O)c1ccc(Cl)cc1`, for which the Potency result in assay [10], in [1], in [2], in assay [6], in assay [7] and in [8] was “inactive” each time. Besides, in assay [3], the Potency is 16.6 µM (active).
